# RGS7-Gao – human RGS7-Galphao interaction regulation. binding response (% of control), % at 10 µM. 220,000 compounds, 0.35% hits. AID 1439. P09471. Multiplexed bead flow cytometry, RGS7-Galphao binding; actives lie on both sides; in the data active = binding response below about 49% or above about 150%; inconclusive = no clear call, values can overlap the other calls; inactive = in between;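 note: fluorescent Galphao held in activated GDP-AlF4 state binding bead-coupled RGS7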
# RGS4-Gao reg – modulates binding of RGS4 to human Galphao; 220,000 compounds, 0.33% hits; Multiplexed bead flow cytometry; actives lie on both sides; binding response (% of control), % at 10 µM; AID 1415; in the data active = binding response below about 49% or above about 150%; inactive = in between;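 note: fluorescent Galphao activated with aluminum fluoride binding bead-coupled RGS4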
# RGS16-Gao HTS – regulators of human RGS16-Galphao interaction; AID 1441; 220,000 compounds, 0.38% hits; O15492+P09471; binding response (% of control), % at 10 µM; bead-based flow cytometry RGS16-Galphao binding, fluorescence; actives lie on both sides; call rule not given here;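 note: Galphao activated by GDP with aluminum fluoride before binding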
# Target sequence (O15492 whole entry, looked up): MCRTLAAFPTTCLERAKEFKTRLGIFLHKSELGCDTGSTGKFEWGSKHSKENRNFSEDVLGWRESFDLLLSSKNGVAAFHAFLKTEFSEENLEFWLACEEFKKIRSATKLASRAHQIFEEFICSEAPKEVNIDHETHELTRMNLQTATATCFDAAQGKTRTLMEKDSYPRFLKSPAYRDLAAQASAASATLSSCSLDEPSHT
# Target sequence (P09471 whole entry, looked up): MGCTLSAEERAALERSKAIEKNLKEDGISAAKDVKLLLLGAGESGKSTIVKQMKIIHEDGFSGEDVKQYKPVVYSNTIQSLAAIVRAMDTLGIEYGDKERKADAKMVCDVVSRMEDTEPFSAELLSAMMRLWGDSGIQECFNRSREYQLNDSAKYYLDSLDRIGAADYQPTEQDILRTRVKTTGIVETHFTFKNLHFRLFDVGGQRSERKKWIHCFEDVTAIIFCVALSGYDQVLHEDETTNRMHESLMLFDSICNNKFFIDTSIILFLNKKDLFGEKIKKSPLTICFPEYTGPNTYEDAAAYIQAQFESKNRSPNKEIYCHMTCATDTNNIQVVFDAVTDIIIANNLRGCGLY
# Avidin fluor – compound fluoresces at 488/530 nm on avidin beads; compound fluorescence 488/530 nm, flow cytometry; active compounds read high; fluorescence (KMESF) at 10 µM; 220,000 compounds, 0.38% hits; in the data active = fluorescence above about 47
# GSH fluor – compound fluoresces at 488/530 nm on GSH beads; GSH beads flow cytometry, compound fluorescence 488/530 nm; active compounds read high; fluorescence (KMESF) at 10 µM; 190,000 compounds, 0.25% hits; AID 1776; in the data active = fluorescence above about 89;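 note: glutathione beads carrying GST-tagged Bcl family fusion proteins plus one bare bead set; values are compound well signal with DMSO vehicle wells as background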
# RGS8-Gao – human RGS8-Galphao interaction regulation; P09471; AID 1423; response (percent of control binding), % at 10 µM; multiplexed bead flow cytometry, RGS8-Galphao binding; actives lie on both sides; 220,000 compounds, 0.34% hits; in the data active = response below about 60% or above about 140%; inactive = in between;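 note: Galphao activated as the GDP aluminium fluoride complex binding bead-coupled RGS8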
# * marks the source's active call; other numbers are inactive results; ? = inconclusive; / = not tested or not shown. This is a sample that favours compounds with a hit; in the whole collection about 1.2% have one here.
SMILES,RGS7-Gao,RGS4-Gao reg,RGS16-Gao HTS,Avidin fluor,GSH fluor,RGS8-Gao
Cc1ccc(C(=O)OCC(=O)N2CCc3ccccc32)cc1,115,120,120,50*,10,105
Cc1cc(C(=O)N/N=C/C(Cl)=C/c2ccccc2)c(C)o1,?,102,102,8,/,100
COCCN(C(=O)Nc1ccc(OC)cc1OC)C1CCN(C(C)C)CC1,133,105,103,51*,35,104
Cc1[nH]c2ccccc2c1/C=C/c1nc2ccccc2c(=O)n1CCO,99,98,100,24,9,101
CS(=O)(=O)c1ccc(C(=O)OCC(=O)NC(=O)C2CCCCC2)cc1[N+](=O)[O-],?,99,99,11,12,98
CCn1c(Cc2ccccc2)nnc1SCC(=O)Nc1ccc2c(c1)OCO2,102,101,101,9,45,100
CC(=O)NC1CC(C)(C)N(OC(C)=O)C(C)(C)C1,133,111,114,53*,36,105
O=C(c1cnn2c(C(F)(F)F)cc(-c3cccs3)nc12)N1CCN(C(c2ccccc2)c2ccccc2)CC1,97,97,108,5,126*,103
O=C(O/N=C1\CCS(=O)(=O)c2sccc21)c1ccccc1,107,103,110,51*,16,105
COC(=O)c1cc(NC(=O)c2cccc(Cl)c2)c(=O)oc1/C=C/Nc1cc(C)cc(C)c1,104,106,108,16,173*,99
Cc1ccc(C(=O)O)cc1NC(=O)c1cccs1,95,98,98,7,95*,102
COc1ccc(C2C(C#N)=C(C)NC3=C2C(=O)CC(C)(C)C3)c(OC)c1 (stereo not drawn),98,100,104,6,29,102
CC(C)(C)c1cc(C(=O)Nc2ccccc2)ccn1,95,88,93,4,103*,98
c1csc(CSc2nc3ccccc3s2)c1,100,99,102,7,276*,100
COc1ccc(NC(=O)CSc2ccc(NC(C)=O)cc2)cc1S(=O)(=O)N1CCCCC1,133,136,105,74*,23,100
CCOC(=O)N/N=C\c1ccc(-c2cccc(C(F)(F)F)c2)o1,104,103,100,6,12,103
NCC12CC3CC(CC(O)(C3)C1)C2,101,103,102,7,262*,103
CC(C)=CC(=O)OCC(=O)Nc1ccccc1Cl,101,98,99,7,266*,98
O=S(=O)(Nc1ccc(Cl)cc1)c1ccc2c(c1)CCO2,?,109,97,62*,/,103
Cc1nn(C(C)C(=O)N2CCN(c3ccccn3)CC2)c(=O)c2cc3occc3n12 (stereo not drawn),110,107,125,47*,18,106
CCN(CC)S(=O)(=O)c1csc(C(=O)OCC(=O)c2ccccc2)c1,88,83,86,4,104*,95
O=C1NC(Cc2c[nH]c3ccccc23)C(=O)N1Cc1ccc(CN2C(=O)NC(Cc3c[nH]c4ccccc34)C2=O)cc1 (stereo not drawn),105,101,99,8,8,100
CC1CCC2(CC1)NC(CO)(CO)CO2 (stereo not drawn),97,98,70,15,22,94
CCOC(=O)c1ccc2nc(C)c(CCC(C)=O)c(Cl)c2c1,19*,19*,8.4*,0,15,11*
CCN1C(=O)S/C(=C/c2ccc(Sc3nc4ccccc4[nH]3)o2)C1=O,101,101,97,12,16,100
SMILES,RGS7-Gao,RGS4-Gao reg,RGS16-Gao HTS,Avidin fluor,GSH fluor,RGS8-Gao
CO/C(N)=C(\C#N)N=Cc1ccccc1Cl,103,100,102,12,20,101
CCN(CC)S(=O)(=O)c1cccc(NC(=O)COC(=O)c2ccc(Br)o2)c1,100,98,60,4,255*,92
COc1ccc(/C=N/n2c(N)c(S(=O)(=O)c3cccs3)c3nc4ccccc4nc32)cc1OC,97,89,95,47*,16,91
Cc1cc2ncn(C(=O)N3CCCCCC3)c2cc1C,93,91,44,2,97*,88
O=C(OCC(=O)N1CCc2ccccc21)c1ccccc1,103,106,106,5,27,103
O=C(CSc1nnc(SCc2ccccc2)s1)N/N=C/c1c(Cl)cccc1Cl,105,106,106,5,13,105
